Screens deposited in PubChem by Buhrlage Lab, Dana-Farber Cancer Institute and Novartis Institutes for BioMedical Research (Cambridge, Mass).
USP17 inh: inhibitors of human USP17 deubiquitinase. purified USP17, Ub-rhodamine cleavage fluorescence, 3 h. inhibition, % at 50 µM. 47,000 compounds, 6.5% hits. AID 1645855
Target sequence (A8MUK1 whole entry, looked up): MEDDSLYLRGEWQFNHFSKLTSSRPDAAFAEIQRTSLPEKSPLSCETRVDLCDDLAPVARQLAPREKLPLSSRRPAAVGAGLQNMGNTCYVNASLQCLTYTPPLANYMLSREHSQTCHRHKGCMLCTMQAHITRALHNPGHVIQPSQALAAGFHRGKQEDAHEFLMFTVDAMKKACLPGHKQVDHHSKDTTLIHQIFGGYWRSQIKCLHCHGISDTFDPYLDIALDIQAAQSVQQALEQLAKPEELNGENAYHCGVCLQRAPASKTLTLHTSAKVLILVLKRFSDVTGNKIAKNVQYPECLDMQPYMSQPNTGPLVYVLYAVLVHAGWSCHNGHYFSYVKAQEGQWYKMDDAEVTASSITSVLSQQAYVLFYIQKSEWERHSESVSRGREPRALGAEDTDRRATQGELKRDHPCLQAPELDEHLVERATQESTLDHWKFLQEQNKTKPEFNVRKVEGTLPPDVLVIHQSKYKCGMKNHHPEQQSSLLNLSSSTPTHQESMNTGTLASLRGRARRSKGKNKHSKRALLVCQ
USP28 inh: human USP28 deubiquitinase inhibition; Q96RU2; purified USP28, Ub-rhodamine cleavage fluorescence, 30 min; inhibition, % at 25 µM; 47,000 compounds, 3% hits; AID 1645857
USP30 inh: human USP30 deubiquitinase inhibition; Q70CQ3; purified USP30, Ub-rhodamine cleavage fluorescence; inhibition, % at 25 µM; 47,000 compounds, 5.3% hits; AID 1645860
Hits are given with their value; - = inactive; . = no result shown. Shown are actives, neighbours in structure and some others; about 11% of the full set was active somewhere. Cut-off read from the data, not from the text of the source: active = inhibition above about 30%; inactive = the rest.

SMILES | USP17 inh | USP28 inh | USP30 inh
CCN1CCN(CCNC(=O)c2cc3cn(C4CC4)cc3s2)CC1 | - | - | -
COc1cc(C2=NO[C@]3(C(=O)Nc4ccccc43)[C@H]2C(=O)c2ccccc2)ccc1OCC#N | - | - | -
CCn1cc2c(n1)c(=O)n(Cc1ccccc1)c(=O)n2CC(=O)Nc1ccc(OC)cc1 | 80 | - | 39
Cc1ccc(Cn2c(=O)c3ccccc3n3c(CCC(=O)N4CCN(C(=O)c5ccco5)CC4)nnc23)cc1 | 42.5 | - | -
Cc1ccc2nc(CCc3cccc(NC(=O)c4ccc(C#N)cc4)c3)[nH]c2c1 | - | - | -
O=C1CC(C(=O)Nc2ccc(F)cc2)n2nc(SCc3ccccc3)nc2N1 (centres undefined) | - | - | 58
O=c1[nH]c2nc(NCc3ccccn3)ncc2c(=O)n1C1CCCC1 | - | . | .
COc1ccc(CNC(=O)CC(c2cccc(F)c2)n2cccc2)cc1 (centres undefined) | - | - | 35
N#C/C(=C\c1ccccc1F)c1nnc(N)s1 | - | - | -
CC1CCN(C(=O)c2nnn(-c3ccccc3)c2-c2cccnc2)CC1 | - | - | -
CCCC(=O)N1CCN(CCc2ccccn2)CC1 | - | - | -
COc1ccc(-c2nnc(SC(C(=O)c3ccccc3)c3ccccc3)o2)cc1 (centres undefined) | - | - | -
Cc1ccccc1C1CC(=O)Nc2c1c(C)nn2-c1ccc2nnc(C)n2n1 (centres undefined) | - | - | -
COc1ccc(OCC(O)CNC(=O)c2ccc(N(C)C)cc2)cc1 (centres undefined) | - | - | -
Fc1ccc(OCc2cc(-c3ccccc3)no2)cc1 | - | - | -
COc1ccc(NC(=O)CSc2nnc(-c3ccco3)n2C)cc1OC | - | - | -
O=C(COc1nc2ccccc2nc1N1CCOCC1)NC(c1ccccc1)c1ccccc1 | - | - | -
Cc1cccc(OCC(=O)Nc2nc3c(s2)CCCC3)c1 | - | 48 | -
Cc1ccc2nc(CCc3ccc(NS(=O)(=O)c4cccc(Cl)c4C)cc3)[nH]c2c1 | - | 52 | -
Cc1cc(Cl)ccc1Oc1nc(CN2CCOCC2)nc2sc3c(c12)CCC(C)C3 (centres undefined) | - | - | -
Cc1ccc(Cn2c(C(=O)O)c(CNCCC3=CCCCC3)c3ccccc32)cc1 | - | 39 | -
O=c1c2[nH]c3ccc(Cl)cc3c2ncn1CCN1CCOCC1 | - | - | -
CCCCc1ccc(-c2cc(C(=O)NCCN3CCOCC3)c3cc(Br)ccc3n2)cc1 | - | - | 79
Cc1nc2ccc(NC(=O)c3cccc(C(F)(F)F)c3)cc2nc1C | - | - | -
Cc1c(Cl)cccc1NS(=O)(=O)c1ccc(N2CCCCS2(=O)=O)cc1 | - | - | 40
SMILES | USP17 inh | USP28 inh | USP30 inh
COc1c2nc3ccccc3oc-2cc(=O)c1OC | 71 | - | -
Cc1nc(-c2cccc(Cl)c2)nc2c1CC(=O)N2CC1COCCO1 (centres undefined) | - | - | -
Cc1ccc(CNC(=O)C2CCN(c3cnc(N4CCCCCC4)nc3)CC2)o1 | - | - | -
Cc1cc(C)c2cc(CN(C(=O)Nc3cccc(Cl)c3)C3CCCC3)c(=O)[nH]c2c1 | - | - | -
N#Cc1cccc(C(=O)Nc2cnc(N3CCOCC3)nc2)c1 | - | - | -
O=C(Nc1nc2c(s1)CCCC2)c1cn(-c2ccccc2)nc1-c1ccccc1 | - | - | -
Cc1cn(CCC(=O)NCc2c(F)cccc2Cl)c2ccccc12 | . | - | -
COc1ccc(Cl)cc1NC(=O)CSc1ncnc2nc[nH]c12 | - | 43 | 33
O=S1(=O)NCC2(CCN(Cc3cccnc3)CC2)COc2ccccc21 | - | - | -
CN(C(=O)CS(=O)c1cccc(Cl)c1)c1ccccc1 (centres undefined) | - | - | -
COc1ccc(NC(=O)CCc2c(C)c3c(C)nn(-c4ccccc4)c3n(C)c2=O)c(OC)c1 | - | - | 30.2
Cn1nc(C(=O)N2CCC(c3ccccc3)C2)c2c1-c1ccsc1CC2 (centres undefined) | 46 | - | 32
O=C(O)c1cccc(Nc2nc(-c3cccnc3)nc3ccccc23)c1 | - | - | -
COc1ccc(NCc2cc(=O)[nH]c3ccccc23)cc1 | - | - | 37
CC(=O)c1ccc(N2CCN(S(=O)(=O)c3cc4c(cc3C)NC(=O)CO4)CC2)cc1 | - | 32 | -
O=C(C1CCCC1)N1CCC[C@H](Cn2nnc(-c3ccccn3)n2)C1 | - | . | .
Cc1nc(SCC(=O)Nc2ccc(C)c(C)c2)c2oc3ccccc3c2n1 | 36 | - | -
C=C(C)[C@@H]1CC[C@]2(C)[C@H](CC[C@@H]3[C@@H](C(C)(O)CCC=C(C)C)CC[C@]32C)[C@@]1(C)CCC(=O)O (some centres undefined) | 99 | 69 | 93
